Htt clearance: compounds clearing mutant huntingtin protein; HeLa Exon1htt(103Q)mCFP, aggregate imaging; zero = plate's median compound well; inhibition, % at 1.5 µM; hit rate 0.42% among 47,000; AID 853;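 active means inhibition of aggregate fluorescence above about 70%, also judged a hit by eye on the cell image, limit read from the data, passing the limit was not always enough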;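 further: cells exposed to compound for three days before fixation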
D1 mod: allosterically modulates the human D1 dopamine receptor; hit rate 5.9% among 58,000; HEK293 D1, CRE-luciferase, dopamine EC30 potentiation; actives deviate in either direction; B-score at 10 µM; P21728;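 active means luminescence count or its row- and column-corrected plate score outside the 99.7% band of the plate's sample wells, on either side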
M1 agonist: agonists of M1 muscarinic receptor; B-score at 10 µM; hit rate 3% among 64,000; CHO-M1 cells, Fluo-4 calcium fluorescence, agonist mode; hits give high values; AID 626;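 active means fluorescence rise, raw or as B-score row- and column-corrected plate score, outside the 99.7% band of its plate's samples, either direction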
M1 antag: blocks the rat M1 muscarinic receptor response to acetylcholine; P08482; CHO-M1 cells, Fluo-4 calcium, ACh EC80 antagonist mode; hits give low values; B-score at 10 µM; hit rate 3.4% among 64,000; AID 628;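 active means calcium fluorescence response, raw or row-and-column corrected B-score, differing from the plate sample mean either way at a set confidence level, mostly lower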
Target sequence (P08482 whole entry, looked up): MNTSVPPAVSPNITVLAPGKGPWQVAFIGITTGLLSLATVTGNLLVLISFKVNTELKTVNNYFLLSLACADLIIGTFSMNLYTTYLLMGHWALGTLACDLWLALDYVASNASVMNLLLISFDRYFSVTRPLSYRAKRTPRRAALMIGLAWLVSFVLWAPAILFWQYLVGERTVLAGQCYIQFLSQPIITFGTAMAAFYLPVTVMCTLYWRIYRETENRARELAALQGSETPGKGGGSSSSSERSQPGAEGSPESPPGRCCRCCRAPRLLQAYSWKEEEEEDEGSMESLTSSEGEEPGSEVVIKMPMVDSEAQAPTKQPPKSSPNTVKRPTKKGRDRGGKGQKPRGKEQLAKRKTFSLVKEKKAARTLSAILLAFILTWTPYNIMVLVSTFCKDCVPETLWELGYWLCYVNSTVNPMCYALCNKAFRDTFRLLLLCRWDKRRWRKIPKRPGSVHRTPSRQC
D1 PAM confirm: D1 receptor (human) allosteric modulation, confirmed; HEK293 D1 CRE-luciferase, dopamine EC30 potentiation; hits give high values; hit rate 88% among 2,200; luminescence at 10 µM; shares compounds with D1 mod;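 active means luminescence in either of two replicates above the same-plate mean plus 3 SD of the low-dose dopamine control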
D1 no dopamine: secondary test of D1 modulators: activity without dopamine | shares compounds with D1 mod | HEK293 D1 CRE-luciferase, luminescence, no dopamine; hits give high values | luminescence at 10 µM | hit rate 0.8% among 1,900; in the data active means luminescence above about 3900
Isoprot counter: alters isoproterenol CRE-luciferase response in HEK293 cells; shares compounds with D1 mod; HEK293 D1 CRE-luciferase, isoproterenol EC30 counter-screen; hits give high values; luminescence at 10 µM; hit rate 63% among 2,200; AID 647;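 active means luminescence in either replicate above plate mean of wells with a partly effective reference agonist dose plus 3 SD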;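 further: isoproterenol raises cAMP through native beta-adrenoceptor Gs so signal bypasses D1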
Of the large screens only hits and unclear results are named; the others gave an inactive call (follow-up assays come after a bar, where shown). Most compounds without a hit are left out; they make up all but 9.1% or so of the library.

O=c1c2cc(Cl)ccc2[nH]c(=S)n1Cc1ccco1	D1 mod 2.8 | D1 PAM confirm 9744 | D1 no dopamine inactive | Isoprot counter inactive
CC(C)CC(C(=O)NCc1ccccn1)N1C(=O)c2ccccc2C1=O (configuration not stated)	none (no result: Htt clearance)
COc1ccccc1-c1noc(-c2ccncc2)n1	none
Cc1cc(NC(=O)COC(=O)c2c(C)nn(-c3ccccc3)c2C)no1	none
Cc1c(CCC#N)c(N2CCN(C3CCCCC3)CC2)n2c(nc3ccccc32)c1C#N	none (no result: Htt clearance)
CCc1ccc2[nH]c(=O)c(CN(Cc3nnnn3C3CCCC3)C3CCCCC3)cc2c1	D1 mod 2.5 (no result: Htt clearance) | D1 PAM confirm 8428 | D1 no dopamine inactive | Isoprot counter inactive
CCOC(=O)C1CCN(Cc2c(F)cccc2Cl)CC1	none
Cc1cccc(-c2nnc3n2N=C(c2ccccc2)CS3)c1	D1 mod 15.5 | D1 PAM confirm inactive | D1 no dopamine inactive | Isoprot counter 4692
COc1ccc(CN2CCCC(C(=O)N(C)Cc3ccccc3)C2)cc1OC (configuration not stated)	none
COc1ccc(OC)c(N2C(=O)CC(C(C)c3ccccc3)C2=O)c1 (configuration not stated)	none (no result: Htt clearance)
CCOc1ccc(S(=O)(=O)Nc2ccc3c(c2)OCO3)c2cccnc12	D1 mod 4.8 (no result: Htt clearance) | D1 PAM confirm 9784 | D1 no dopamine inactive | Isoprot counter 3300
CCCc1cc(Nc2ccccc2OCC)n2ncnc2n1	none (no result: D1 mod, M1 agonist, M1 antag)
Nc1nc(-c2ccco2)nc(N2CCCCC2)n1	D1 mod 10 (no result: Htt clearance) | D1 PAM confirm 14860 | Isoprot counter 2796
CCCc1nc2c(nnn2Cc2ccccc2)c(=O)[nH]1	D1 mod 7.1 | D1 PAM confirm 11892 | D1 no dopamine inactive | Isoprot counter 3336
CCC1CCc2c(sc3ncnc(N4CCOCC4)c23)C1 (configuration not stated)	D1 mod 17 | D1 PAM confirm 15132 | D1 no dopamine inactive | Isoprot counter 3760
CCOC(=O)c1sc2nc(N3CCCC3)c3c(c2c1N)CC(C)(C)OC3	D1 mod 13 (no result: Htt clearance) | D1 PAM confirm 21232 | D1 no dopamine inactive | Isoprot counter 5660
CC1(C)Cc2ccccc2C2CC(O)C(=O)N21 (configuration not stated)	none (no result: Htt clearance)
CC(C)CNc1oc(-c2ccc(F)cc2)nc1C#N	D1 mod 13 | D1 PAM confirm 14732 | D1 no dopamine inactive | Isoprot counter 4356
C=CCn1c2ccccc2c2nnc(SCN3C(=O)c4ccccc4C3=O)nc21	D1 mod 9.91 (no result: Htt clearance) | D1 PAM confirm 16236 | D1 no dopamine inactive | Isoprot counter 5420
N#Cc1c(-c2ccccc2)cc(C2CC2)nc1N	D1 mod 25 (no result: Htt clearance) | D1 PAM confirm 29052 | D1 no dopamine inactive | Isoprot counter 5036
Cc1ccccc1CN(c1ccc(C(=O)Nc2ccccc2C(=O)NCc2ccco2)cc1)S(C)(=O)=O	none (no result: D1 mod, M1 agonist, M1 antag)
Cc1cccc(NC2=NC3(CCCCC3)N=C(N)N2)c1C	none
CC(C)n1c(SCC(=O)Nc2ccc3c(c2)OCO3)nc2c1c(=O)n(C)c(=O)n2C	D1 mod 9.12 | D1 PAM confirm 7904 | D1 no dopamine inactive | Isoprot counter 3648
CC(=O)Nc1ccc(S(=O)(=O)N(C2=NCC(C)S2)c2ccccc2)cc1 (configuration not stated)	D1 mod 19 (no result: Htt clearance) | D1 PAM confirm inactive | D1 no dopamine inactive | Isoprot counter inactive
C=CCSC1=N/C(=C\c2ccc(C)o2)C(=O)S1	none (no result: Htt clearance)
CCOc1ccc2nc(NC(=O)CSc3nc4c(c(=O)n(C)c(=O)n4C)n3C(C)C)sc2c1	D1 mod 3.98 (no result: Htt clearance) | D1 PAM confirm 10912 | D1 no dopamine inactive | Isoprot counter 4712
CC(C#N)Sc1ncnc2sc3c(c12)CCC3 (configuration not stated)	D1 mod 6.3 | D1 PAM confirm 21012 | D1 no dopamine inactive | Isoprot counter 4668
O=c1c2ccccc2n(Cc2ccc(Cl)cc2)c(=O)n1Cc1ccco1	D1 mod 8.5 (no result: Htt clearance) | D1 PAM confirm 16764 | D1 no dopamine inactive | Isoprot counter 3544
c1ccc(Cc2nn3c(-c4ccncc4)nnc3s2)cc1	none (no result: Htt clearance)
Cc1ccc2nc(N3CCN(S(=O)(=O)c4ccc(C)c(Cl)c4)CC3)c(C#N)cc2c1	none (no result: D1 mod, M1 agonist, M1 antag)
Cc1nc(COC(=O)c2c(C)nn(-c3ccccc3)c2C)cs1	D1 mod 6.9 | D1 PAM confirm 8048 | D1 no dopamine inactive | Isoprot counter 3456
COc1ccc(-c2nc(CN3CCC(C(=O)NC(C)C)CC3)c(C)o2)cc1OC	none (no result: Htt clearance)
Cc1cccc(NC(=O)Nc2cccc(F)c2)n1	none
CCCCCn1c(N(C)Cc2ccccc2)nc2c1c(=O)[nH]c(=O)n2C	D1 mod 14 | D1 PAM confirm 21892 | D1 no dopamine inactive | Isoprot counter 9964

Bioassay records deposited in PubChem by several laboratories.
